# Assay results published in the supplement of paper PMC6555819.
# Assays:
# Assay in all cases: PBM binding z-score (relative to random genomic background probes); higher = stronger binding; sequences stand for … in GC…GCGATTGACAGCGTAGAATGAAGG
# [1] = tested on: PPARg:RXRa DBDmut IVT, anti-RXR (DBD mutation: RXRa K156A/R161A, NR concentration 270 nM, RXRa partner concentration 90 nM)
# Procedure, shortened: (§1)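 Binding buffer was PBS pH 7.4 with 2% milk, 0.02% Triton X-100, 1 mM DTT, 0.2 mg/mL BSA and 0.4 mg/ml salmon testes DNA. In it, ligand-free nuclear receptor dimers were incubated 1 h on custom Agilent 4×180K protein-binding microarrays carrying double-stranded probes. Antibodies against each partner (one per run) detected binding, and z-scores were calculated against random background probes after regression normalization of scanned fluorescence.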
# [2] = tested on: PPARg:RXRa IVT, anti-PPARg (NR concentration 270 nM, RXRa partner concentration 90 nM)
# Procedure, shortened: as §1
# [3] = tested on: PPARg DBDmut:RXRa IVT, anti-PPARg (DBD mutation: PPARg1 K132A/R137A, NR concentration 270 nM, RXRa partner concentration 90 nM)
# Procedure, shortened: as §1
# [4] = tested on: PPARg DBDmut IVT, anti-PPARg (DBD mutation: PPARg1 K132A/R137A, NR concentration 270 nM)
# Procedure, shortened: as §1
# [5] = tested on: PPARg homodimer (NR concentration 180 nM)
# Procedure, shortened: as §1
# [6] = tested on: PXR:RXRa (NR concentration 270 nM, RXRa partner concentration 90 nM)
# Procedure, shortened: as §1
# [7] = tested on: PXR homodimer (NR concentration 270 nM)
# Procedure, shortened: as §1
# [8] = tested on: RARa:RXR (NR concentration 270 nM, RXRa partner concentration 90 nM)
# Procedure, shortened: as §1
# [9] = tested on: RARa homodimer (NR concentration 270 nM)
# Procedure, shortened: as §1
# [10] = tested on: RARb:RXRa (NR concentration 270 nM, RXRa partner concentration 90 nM)
# Procedure, shortened: as §1
# [11] = tested on: RARb homodimer (NR concentration 270 nM)
# Procedure, shortened: as §1
# [12] = tested on: RARg:RXRa (NR concentration 270 nM, RXRa partner concentration 90 nM)
# Procedure, shortened: as §1
# [13] = tested on: RARg homodimer (NR concentration 270 nM)
# Procedure, shortened: as §1
# [14] = tested on: RXRa DBDmut IVT, anti-RXR (DBD mutation: RXRa K156A/R161A, NR concentration 90 nM)
# Procedure, shortened: as §1
# [15] = tested on: RXRa homodimer (NR concentration 180 nM)
# Procedure, shortened: as §1
# [16] = tested on: THRa:RXRa (NR concentration 90 nM, RXRa partner concentration 90 nM)
# Procedure, shortened: as §1
# [17] = tested on: THRa homodimer (NR concentration 90 nM)
# Procedure, shortened: as §1
# [18] = tested on: VDR:RXRa (NR concentration 270 nM, RXRa partner concentration 90 nM)
# Procedure, shortened: as §1
# [19] = tested on: VDR homodimer (NR concentration 270 nM)
# Procedure, shortened: as §1
Sequence,PBM binding z-score [1],PBM binding z-score [2],PBM binding z-score [3],PBM binding z-score [4],PBM binding z-score [5],PBM binding z-score [6],PBM binding z-score [7],PBM binding z-score [8],PBM binding z-score [9],PBM binding z-score [10],PBM binding z-score [11],PBM binding z-score [12],PBM binding z-score [13],PBM binding z-score [14],PBM binding z-score [15],PBM binding z-score [16],PBM binding z-score [17],PBM binding z-score [18],PBM binding z-score [19]
CGTCCAAGGTCATAGGAGGTCGGTGAAGACAGAT,2.55,3.51,-0.173,0.224,2.9,6.03,1.77,4.4,0.95,4.89,4.09,6.01,6.48,3.77,6.13,4.77,2.45,5.71,3.77
GTGACTGGGGCATCAGCAGGTTACCATAACTTAA,4.3,4.9,0.566,0.266,0.222,0.254,0.042,0.669,-0.0196,1.09,1.3,1.36,0.86,-0.0186,0.481,1.09,0.198,0.163,-0.0019
TCTTGTAGATCAGCAGGTTAAGAAGGCTGGCCAA,1.84,0.182,-0.501,-0.862,0.413,0.183,-0.311,0.64,-0.641,0.214,0.175,0.0178,-0.229,0.672,0.428,0.192,-0.361,0.724,-0.0588
CCTACTGGGCCAAAAACGTCATTGATGCCGATAA,2.89,2.22,-0.472,-0.737,0.2,-0.35,-0.449,-0.17,-0.624,-0.163,-0.34,-0.089,-0.172,-0.196,0.029,-0.371,-0.47,-0.0711,-0.735
TCGAGTAGGTTAGGGGCATTCTGAATGGCGTCGA,2.23,1.58,-0.74,-0.137,0.496,0.244,0.106,0.337,-0.415,0.807,0.656,0.0827,0.00279,0.628,0.386,0.627,-0.0336,0.242,0.572
GATACAGGGTCCGCTAGAGGCCAGAGTATGGAAA,-1.31,-0.762,-1.66,-1.32,-0.788,-0.821,-0.331,-0.782,-1.34,0.181,0.0694,0.628,0.211,-0.114,-0.246,0.0317,-1.09,-0.544,-0.148
GGAAGGAGGGCAAAGTTGATAGCATCTGTCGACG,4.12,4.58,0.789,0.418,1.64,1.3,1.62,1.57,1.19,2.31,1.91,2.07,1.55,1.37,1.89,1.04,0.664,0.964,1.44
ATACCAAGGTGATCGTGAGGTCGTAGATACTAAC,0.0521,1.54,0.536,0.745,0.811,2.2,0.811,2.21,0.262,1.33,1.56,2.26,1.03,-0.0325,1.76,3.54,2.52,2.42,1.86
CCTAGTTGGTCACGGTCACACACGCTATAGGTAC,2.6,3.1,1.29,1.48,1.79,0.642,0.636,0.844,1.66,2.53,2.79,1.84,2.25,1.13,0.982,1.05,1.4,1.12,0.987
GGAACGAGGGCAAATTTGATAGCATCTGTCGACG,3.93,2.76,0.00863,-0.28,0.201,0.608,0.0405,0.115,0.0323,2.19,0.969,1.06,1.73,2.41,0.93,0.959,-0.432,0.619,0.807
CGAACTAGGTCAGAACAGGACAGTGTAGGATGAT,7.44,7.53,3.18,2.19,1.06,0.998,0.228,0.95,0.229,3.07,2.16,2.56,3.47,0.551,1.28,3.47,0.227,0.86,0.291
CAAACTAGGTCACCGGAAGGTCAAACTCCGCATG,8.32,8.83,5.1,4.65,8.25,6.17,2.46,7.35,2.71,5.14,5.43,8.28,7.24,2.46,6.33,4.6,3.44,6.17,4.04
GCTTGTAGATCAAGGTTAAGTAAGACTAAGCTAA,1.5,1.73,-0.282,0.512,-0.0519,0.746,-0.237,0.964,-0.148,0.875,0.397,0.425,0.177,0.147,0.706,2.36,-0.276,0.257,-0.509
ATCGAAAGCTCGAAGGTGAGTATACCCACCCGAA,-0.94,-0.157,0.15,-0.14,-1.31,-0.547,-0.343,-0.558,-0.499,0.055,-0.378,-0.032,0.202,-1.19,0.158,-0.167,-1.04,-0.463,-0.249
TCATATAGGTGAAGGTGAAAGTCGAACGATATGA,6,6.13,1.24,0.938,0.35,0.448,0.0381,1.08,0.38,1.88,1.3,1.42,1.48,0.518,1.6,0.793,-0.343,0.278,-0.0365
AACTCTAGGTAAAGATAGTTCAGTGAATGCAAAT,2.43,1.47,1.03,0.24,0.547,0.755,0.513,0.462,0.929,0.576,1.06,0.458,0.642,0.162,0.119,0.754,-0.108,0.688,0.243
CCAGACAGGTGGAAGGTAACTCAGTCTGGTACGC,-0.367,-0.196,-1.35,-1.42,0.35,-0.242,-0.0179,-0.223,0.246,-0.313,0.0116,-0.129,-0.15,-0.527,0.236,-0.18,-0.144,-0.365,-0.0329
TCGAGGAGGTTAGTCGGGGCATTCAGCCAACATA,1.28,0.923,-0.713,-1.04,0.777,1.05,0.348,0.897,-0.313,1.01,1.08,0.581,0.486,0.514,0.67,2.08,0.602,3.8,1.04
CCGACTGGGGCCAGGTTACCATAACGCACAGCCA,-0.238,-0.22,-1.52,-1.47,0.249,-0.136,-0.0661,0.176,-0.0137,0.996,0.918,0.349,0.638,-0.672,0.426,0.785,0.378,-0.248,-0.444
GCTGCTAGGTCAACTGCTGGTCAGCTAAAGCTCG,5.01,4.38,-0.67,-1.29,0.927,1.25,-0.956,2.52,-0.88,4.34,3.54,5.38,5.45,1.4,2.79,2.92,0.954,1.38,-0.195
CCTAGTTGGTCAAGGTCACACAAGCTATAGGTAC,2.43,4.01,1.16,1.04,4.16,4.47,2.97,4.29,2.77,4.33,4.53,4.81,4.89,2.26,4.88,4.19,3.83,4.38,3.72
TCTTATAGATCAACAGGAGGTTAAGAAAGATCGA,2.24,0.332,0.51,0.867,0.452,0.958,0.0264,1.46,0.64,0.877,0.606,1.45,0.65,1.06,1.47,1.05,-0.19,1.01,-0.0267
AGAACGAGGGCACGCTGAGTTGATAGAAGAGTAG,3.93,3.46,0.756,0.00527,0.193,1.28,-0.0963,0.661,-0.807,2.31,1.17,1.97,2.31,1.83,1.29,1.91,-0.0196,2.26,1.72
GCAGACAGGTGAAACGCAGCTAACTCAGGGTGGC,0.771,0.278,-1.29,-0.6,-1.08,-0.921,-0.971,-0.616,-1.12,0.0872,-0.474,-0.209,-0.0146,-0.543,-0.0388,-0.192,-0.872,-0.847,-1.11
AATACAGGGTCGTCGTAGGCCAGAGTACGCACAG,-0.0628,0.91,0.684,0.302,0.517,1.7,0.241,2.19,0.296,1.72,1.42,2.13,1.29,1.76,2.81,3.4,0.245,2.62,1.78
CAAACTAGGTCACGAAAGGTCAAAGACGAATGAC,8.52,9.24,4.91,4.77,6.85,7.05,2.93,7.89,4.46,5.69,5.96,7.75,8.37,2.55,8.19,5.15,2.72,6.91,3.52
TAGCTTAGGTCATGGGCCAGTATACCACGCGAAC,1.43,2.29,0.945,-0.133,1.14,1.82,-0.151,2.69,0.342,4.1,3.13,4.31,4.67,0.975,3.74,3.68,2.42,2.15,0.172
CCTAGTGGGCCATTCAGAGGTCATTGATCATATG,4.41,4.44,1.45,0.315,4.35,4.94,2.6,4.89,0.902,2.98,3.74,4.53,3.07,0.957,3.76,3.08,1.34,3.85,3.53
ATCTCTAGGTGAGACTCAGTTCAGTGAAGAACGC,4.55,3.85,0.96,-0.0812,-0.0769,1.31,0.653,0.361,0.0758,0.707,0.564,0.527,0.376,0.062,0.00106,0.954,0.42,0.863,0.761
ACTAGCAGGCCAAGGGTCCCTCAAGATTAGTCCG,0.0687,0.882,-0.919,-0.963,-0.0936,-0.598,-0.427,-0.327,-1.05,0.381,0.0685,-0.0773,-0.0696,-0.495,-0.0168,-0.255,-0.726,-0.454,-0.484
